Hits are enriched below; roughly 5.7% of the tested compounds scored in any of these assays.
Hsp90 block = tumor Hsp90 inhibitors, primary screen, cell lysate, fluorescence polarization, NCI-N417 lysate; Cy3B-geldanamycin FP displacement; inhibition, % at 30 µM; Heat shock protein HSP 90-alpha (Homo sapiens), P07900; actives 0.35% (n = 64,000); AID 429, 2006;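 active = inhibition above 50%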;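 also: 0% = tracer plus lysate wells and 100% = tracer alone without lysate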
Cdc25B inh = inhibitors of Cdc25B phosphatase catalytic domain, primary screen, biochemical, OMFP fluorescence; M-phase inducer phosphatase 2 (Homo sapiens), P30305; recombinant Cdc25B, OMFP fluorescence Ex485/Em525; inhibition, %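 (compounds tested at 10 µM final in the well)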; actives 0.1% (n = 65,000); AID 368, 2006; in the data active = inhibition above about 50%
Target sequence (P30305 whole entry, looked up, the tested form may be a part): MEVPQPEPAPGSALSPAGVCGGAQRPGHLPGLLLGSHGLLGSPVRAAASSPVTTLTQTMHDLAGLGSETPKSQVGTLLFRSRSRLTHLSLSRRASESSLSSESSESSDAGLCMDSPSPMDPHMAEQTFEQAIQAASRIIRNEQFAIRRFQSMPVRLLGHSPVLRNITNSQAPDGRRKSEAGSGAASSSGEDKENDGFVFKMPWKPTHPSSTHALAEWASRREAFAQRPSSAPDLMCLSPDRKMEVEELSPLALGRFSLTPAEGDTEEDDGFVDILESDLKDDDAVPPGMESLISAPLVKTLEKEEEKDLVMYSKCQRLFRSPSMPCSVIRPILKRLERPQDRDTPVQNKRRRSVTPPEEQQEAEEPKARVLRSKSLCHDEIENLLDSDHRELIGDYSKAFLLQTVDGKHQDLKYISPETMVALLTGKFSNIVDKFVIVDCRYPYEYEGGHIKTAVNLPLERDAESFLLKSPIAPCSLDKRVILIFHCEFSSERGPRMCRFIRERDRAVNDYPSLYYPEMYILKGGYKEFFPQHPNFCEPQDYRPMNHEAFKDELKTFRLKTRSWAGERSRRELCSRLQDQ
NADH coupling = inhibitors of PK/LDH coupling enzymes, profiling panel, artefact control, biochemical, MLSMR library; IC50, µM (top dose mostly 10 µM), for inactives: at the top dose inhibition; actives 0.02% (n = 65,000); AID 774, 2007; coupled PK/LDH NADH assays, four targets;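 active = single-dose screening hits from any of four coupled enzyme assays that gave an IC50 when retested across doses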;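 also: the DPM-DC format reads NADH fluorescence rather than 340 nm absorbance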
Abs 340nm = compound light absorbance at 340 nm, profiling panel, artefact control, biochemical, MLSMR library, data from PS, PMK, MK assays; compound absorbance at 340 nm, fold over control; fold change at 10 µM; 65,000 tested, under 10 active;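 active = at 10 µM dose, initial 340 nm absorbance at least 2 fold that of control wells; inactive = change under 2 fold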;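 also: initial absorbance extrapolated from kinetic A340 decline of NADH oxidation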
DUSP1 inh = MKP-1 phosphatase inhibitors, primary screen, biochemical, in vitro. Dual specificity protein phosphatase 1 (Homo sapiens), P28562. recombinant MKP-1, OMFP hydrolysis fluorescence. inhibition, %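 (compounds tested at a single concentration somewhere between 10 and 100 µM)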. actives 0.15% (n = 65,000). AID 374, 2006;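 active = inhibition above about 50%, limit read from the data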;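 also: 0% = DMSO max control wells and 100% = wells with enzyme stopped by NaOH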
Autofluor 339 = intrinsic fluorescence of library compounds, ex339/em460 – biochemical, MLSMR library, data from DPM-DC assay, artefact control, profiling panel | actives 5.5% (n = 65,000) | compound autofluorescence, ex339/em460 nm, NADH buffer; active compounds read high; 1 = no-compound wells, NADH background | AID 709, 2007 | fluorescence fold increase at 10 µM;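 active = at 10 µM, mean starting fluorescence two-fold or more over control wells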;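 also: signal is the first read of a kinetic run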
Active calls of the source: *; . = not tested or not shown.

SMILES	Hsp90 block	Cdc25B inh	NADH coupling	Abs 340nm	DUSP1 inh	Autofluor 339
N#CC1=C(N)Oc2n[nH]c(-c3ccccc3)c2C1c1cccnc1 (configuration not stated)	-1	-3	4%	1	-1	1.1
COc1ccc(Cn2nnnc2C(c2cc3ccc(OC)cc3[nH]c2=O)N2CCCCCC2)cc1 (configuration not stated)	-1	21	7%	1.1	32	2
COC(=O)Cc1c(C)c2cc(Cl)c(OC(=O)c3ccco3)cc2oc1=O	0	-3	7%	1.1	-17	2.1*
CCOC(=O)Cn1c(=NC(=O)CSC(C)=O)sc2cc(OC)ccc21	-5	-7	3%	1.1	16	1.4
COc1ccccc1NC(=O)c1cc(Sc2nncn2C)nc2ccccc12	-2	-9	1%	1.1	8	1.1
Cc1cc(C(=O)OCn2nnc3ccccc3c2=O)c(C)n1-c1ccccc1	-1	3	6%	1.1	-15	1.1
CCCc1nc2oc3c(NCCOCCO)ncnc3c2c2c1COC(C)(C)C2	0	5	6%	1	5	3.6*
Cc1cccc2cc(C#N)c(NCCCn3ccnc3)nc12	-3	4	12%	0.98	2	2.6*
Cc1ccccc1CS(=O)(=O)CCC(=O)NCc1ccccn1	2	7	6%	0.98	-1	1
CCOC(=O)C1=C(C)N=C2SC(C)C(=O)N2C1c1ccc(OCC)c(OCC)c1 (configuration not stated)	-1	-24	6%	1	14	1
NC(=O)c1ccccc1	0	.	.	.	.	.
CC1Cc2ccccc2N1c1ncnc2c1nnn2Cc1ccccc1 (configuration not stated)	-1	-16	5%	1.1	5	2.6*
COc1cccc(-c2noc(C3CCCN(S(=O)(=O)c4cccc(Cl)c4C)C3)n2)c1 (configuration not stated)	-3	-16	5%	0.97	8	0.86
O=C(O)CCC(C(=O)O)N1C(=O)c2ccccc2C1=O (configuration not stated)	1	.	.	.	.	.
N#Cc1c(-c2ccco2)cc(-c2cccnc2)nc1N	-13	7	12%	1.1	-10	3.7*
CCCCS(=O)(=O)c1sc2nc(C)cc(C)c2c1N	-2	3	13%	1.1	17	2*
CCOC(=O)c1oc2ccccc2c1NC(=O)COc1cccc(OC)c1	-4	-11	8%	1.1	0	2.9*
COc1cc(C)nc(N(C)S(=O)(=O)c2ccccc2Cl)n1	2	-22	0%	1.1	-19	1.1
O=C(O)CCc1nn2c3ccccc3nc2n(CCN2CCCCC2)c1=O	0	19	10%	1	5	4.4*
O=C(Nc1ccncc1)c1ccc2c(c1)OCCO2	1	-6	9%	1	10	1.1
CCOC(=O)NC(NCC(O)c1ccccc1)(C(F)(F)F)C(F)(F)F (configuration not stated)	0	8	3%	1	-12	1.1
CCc1ccc(-c2nnn(CCC(=O)OC)n2)cc1	103*	-7	3%	1	-10	1.1
N=c1c(C(=O)NCc2ccc(F)cc2)cc2c(=O)n3ccccc3nc2n1CC1CCCO1 (configuration not stated)	-14	6	7%	1	-2	3.9*
Cc1cnc(N)c2c(=O)oc3ccccc3c12	-3	-3	6%	1.1	-2	2.1*
Cc1cc2ncc(C(=O)Nc3ccccc3)c(C)n2n1	-10	2	4%	1	3	1.1
SMILES	Hsp90 block	Cdc25B inh	NADH coupling	Abs 340nm	DUSP1 inh	Autofluor 339
CSc1nc(N2CCOCC2)c2c3c(sc2n1)CCC3	-21	6	6%	1	17	1
CCCC(=O)NCCc1c2n(c3ccc(OC)cc13)CCCc1ccccc1-2	-2	.	.	.	.	.
CCOC(=O)CNC(=O)c1ccc2[nH]c3c(c2c1)CCCC3	-3	-10	2%	1	-1	1.3
Cc1cccn2c(=O)c3cc(C(=O)NCCN4CCOCC4)c(=N)n(CCc4ccccc4)c3nc12	-4	-18	0%	1.1	-9	2.3*
O=C1CN(C(=O)COC(=O)c2ccccc2NC(=O)c2ccco2)c2ccccc2N1	-3	2	2%	0.98	2	1.1
COCc1nc(-c2ccc(-c3ccc(OC)cc3)nc2OC)no1	-4	6	2%	1.1	0	2.1*
CCOc1c(C(N)=O)c(-c2ccccc2)c2c(=O)[nH]c3ccccc3n12	-2	-16	4%	1.1	-6	3.8*
COCCCn1c(=N)c(C(=O)NCC2CCCO2)cc2c(=O)n3ccccc3nc21 (configuration not stated)	-5	-10	9%	1	-5	4.9*
COc1cc2nc(N3CCN(C(=O)C4COc5ccccc5O4)CC3)nc(N)c2cc1OC (configuration not stated)	1	0	2%	1	-16	2.5*
N#Cc1c(-c2ccco2)cc(-c2ccccn2)nc1N	-5	-9	5%	1.1	-4	3.7*
CCN(CC)c1ccc(NC(=O)CSc2nnc(N)s2)cc1C	-4	-6	4%	1	10	1.1
CC1CC(C)CN(c2oc(-c3ccco3)nc2C#N)C1 (configuration not stated)	-2	-2	16%	1.1	4	2.2*
COc1ccc2oc(=O)c(C(=O)N3CCN(C45CC6CC(CC(C6)C4)C5)CC3)cc2c1	-4	6	5%	1	1	3.7*
COC(=O)c1ccc(Sc2ccc(C)cc2)c(N)c1	-1	-3	10%	1	21	3.1*
CCOC(=O)c1sc(NC(=O)c2ccc(Cl)s2)cc1C	-1	3	4%	1.1	1	2.1*
Cc1nc2ccc(S(=O)(=O)NC(C(=O)NCc3ccco3)C(C)C)cc2s1 (configuration not stated)	-3	60*	5%	1	13	1.1
O=C(N1CCCC1)n1c(Cc2ccccc2)nc2ccccc21	0	-8	1%	1	-3	1.1
CCOC(=O)c1cc2c(=O)n3ccccc3nc2n(CCCOC)c1=NC(=O)c1cccnc1	.	.	5%	1.1	.	1.7
O=C(NC1CCCCCCC1)c1ccc(CNc2c(N3CCOCC3)c(=O)c2=O)cc1	-1	6	4%	1	18	1
CCOC(=O)C1Cc2cc3c(cc2C1=O)CC(C(=O)OCC)C3=O (configuration not stated)	-13	2	1%	1.1	-18	3.7*
